# About 17,000 (5.5%) of roughly 310,000 compounds were called active. Roughly 11% stayed inconclusive and do not appear here. Calls follow the shape of the dose curve; as a rule, active = well fitted inhibition curve with a large enough effect; inconclusive = small, poorly fitted or top-dose-only effect, or effect the other way; inactive = no such curve, though single readings can be large or run the other way. The list comes from a sample in which actives are over-represented; it also holds similar structures and randomly drawn compounds. Where a call stands in place of a potency, no number is given.
# Target: Nuclear receptor ROR-gamma (Mus musculus) (UniProt P51450)
# Sequence (P51450 whole entry, looked up): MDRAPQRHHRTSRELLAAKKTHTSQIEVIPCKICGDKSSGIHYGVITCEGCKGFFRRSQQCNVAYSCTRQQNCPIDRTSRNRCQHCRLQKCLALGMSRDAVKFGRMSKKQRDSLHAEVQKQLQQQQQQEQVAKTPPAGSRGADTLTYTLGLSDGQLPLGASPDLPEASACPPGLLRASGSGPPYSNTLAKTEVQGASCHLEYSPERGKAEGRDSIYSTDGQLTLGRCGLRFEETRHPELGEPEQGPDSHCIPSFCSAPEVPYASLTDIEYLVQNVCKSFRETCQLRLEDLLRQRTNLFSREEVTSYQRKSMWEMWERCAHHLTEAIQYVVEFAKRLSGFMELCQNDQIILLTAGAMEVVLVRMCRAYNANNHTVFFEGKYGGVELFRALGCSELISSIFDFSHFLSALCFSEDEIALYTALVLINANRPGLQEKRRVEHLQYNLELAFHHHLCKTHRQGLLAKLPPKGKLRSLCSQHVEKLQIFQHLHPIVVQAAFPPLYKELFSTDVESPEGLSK
# Test: qHTS for inhibitors of ROR gamma transcriptional activity; also: nearly all actives have a fitted effect of over 60% in size
# Conditions: Drosophila S2 Gal4-RORgamma UAS-luciferase reporter, 20 h; series mostly up to 53.6 µM
# Outline: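 Stable Schneider cell line, Gal4 DNA-binding domain fused to ROR gamma, UAS-luciferase. Cmpd 1 hr RT → CuSO4 700 uM final → 20 hr RT → luciferase reagent 10 min → luminescence.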
# Potency is read from the fitted curve at half-maximal effect.
SMILES,Potency,"activity change, negative = inhibition"
CC(=O)Nc1ccc(Oc2ccc3c(c2)C(=O)NC3=O)cc1,inactive,–
Oc1ccccc1C=NC1CCCCC1N=Cc1ccccc1O (configuration not stated),inactive,–
COc1ccc(-c2c3c(=O)n(C)c(=O)n(C)c3cn2-c2cccc(OC)c2)cc1,inactive,–
COc1ccc(C(=O)Nc2c(Cl)cc(Cl)cc2C(=O)N2CCC(C)CC2)cc1,inactive,–
COc1ccc(-c2nc(SCC(=O)N3CCCC3)n[nH]2)cc1,inactive,–
Cc1ccc(S(=O)Cc2ccc(C(=O)N3CCN(C4CCCCC4)CC3)o2)cc1 (configuration not stated),inactive,–
COc1ccc(N)c(OC)c1,inactive,–
CCCCOC(=O)c1ccc(N2C(=O)CC(N3CCN(C/C=C/c4ccccc4)CC3)C2=O)cc1 (configuration not stated),inactive,–
COCC1CCN(C(=O)CCc2nnc(C3(c4ccc(Cl)cc4)CCC3)o2)C1 (configuration not stated),inactive,–
CCc1ccc(N(CC(=O)NCc2cccnc2)S(=O)(=O)c2ccccc2)cc1,14.1 µM (active),–
O=C(/C=C/c1ccccc1[N+](=O)[O-])NCC1CCCO1 (configuration not stated),–,16.2% [at 10 µM] (inactive)
Cc1c(NC(=O)c2cccnc2)c(=O)n(-c2ccccc2)n1C,inactive,–
CCCCCCn1cc(C(=O)O)c(=O)c2cc(F)c(N3CCCCC3)cc21,inactive,–
COCC(=O)N1CCCC(C(=O)c2ccc(C(F)(F)F)cc2)C1 (configuration not stated),inactive,–
O=C(O)CC/C(=C\c1cc2c(cc1Br)OCO2)c1nc2ccccc2s1,inactive,–
O=C1c2cccc3c([N+](=O)[O-])ccc(c23)C(=O)N1CC1CCCO1 (configuration not stated),15.8 µM (active),–
Fc1ccccc1/C=C1\CCCC2=C1Nc1ncnn1C2c1ccccc1F (configuration not stated),2.82 µM (active),–
COc1cccc(CNc2ncc(-c3ccccc3)n2C)c1,inactive,–
O=C(Nc1nc(-c2cccnc2)cs1)c1ccccc1F,inactive,–
Cc1sc2ncn(CC(=O)NCCCC(=O)N(C)Cc3ccccc3)c(=O)c2c1C,inactive,–
CCOc1ccccc1/C=N/Nc1nc2ccccc2o1,6.31 µM (active),–
CC1(C)Cc2c(sc(NC(=O)C(=O)NCC3CCCO3)c2C(=O)O)CO1 (configuration not stated),inactive,–
COc1ccc(C/C(C)=N/NC(=O)c2ccncc2)cc1,inactive,–

SMILES,Potency,"activity change, negative = inhibition"
COc1ccc(-c2c(-c3ccc(OC)cc3O)nc(C)nc2C(F)(F)F)cc1,inactive,–
S=c1[nH]nc(CSCc2ccc(Cl)cc2Cl)n1-c1ccccc1,1.26 µM (active),–
COc1cc(Cl)ccc1OCc1cc(C(=O)N2CC[C@@H]3CCCC[C@H]3C2)no1,inactive,–
O=C(NCc1cccc(Cl)c1)C1CCC(=O)N(C2CC2)C1 (configuration not stated),inactive,–
Cc1cccc(-n2c(C)cc(/C=N/NC(N)=S)c2C)c1,3.55 µM (active),–
COc1cccc(NC(=O)[C@H](Cc2c[nH]c3ccccc23)NC(=O)[C@@H]2Cc3ccccc3CN2)c1,inactive,–
CCCCn1c(=S)[nH]c2ccccc2c1=O,2.82 µM (active),–
C/C(CCc1ccccc1)=N\NC(=O)c1ccc(CN2CCOCC2)cc1,inactive,–
C=CCNC(=O)c1csc(-c2ccccc2)n1,inactive,–
O=C(NCCCN1CCOCC1)C1CCCN(S(=O)(=O)N2CCCCC2)C1 (configuration not stated),inactive,–
O=C(CCS(=O)(=O)c1ccccc1)NC1CCCC1,inactive,–
O=C(NCc1ccccn1)Nc1ccc(F)cc1,inactive,–
CCCOc1cccc(C(=O)NCCCNC(=O)c2cccnc2)c1,inactive,–
Cc1ccccc1-n1nnc2c(=O)oc3ccccc3c21,7.94 µM (active),–
Cc1ccc(NC(=S)Nc2ncccc2C)c(C)c1,4.47 µM (active),–
OCC(CO)NC1C[C@](O)(CO)[C@@H](O)[C@H](O)[C@H]1O (some centres not stated),–,4.55% [at 10 µM] (inactive)
C/C(Cc1ccccc1)=N\NC(=O)CNC(=O)c1ccc2c(c1)OCCO2,inactive,–
Cc1ccc(NC(=O)c2cc(-c3ccc(C)o3)nc3ccccc23)nc1,–,-10.5% [at 0.365 µM] (inactive)
CC(C)Oc1ccc(C(CC(=O)N2CCOCC2)C(C)C)cc1 (configuration not stated),inactive,–
CC(C)C[C@H](NC(=O)C1CCC(CNC(=O)[C@@H]2CCCN2C(=O)OC(C)(C)C)CC1)C(=O)O (some centres not stated),inactive,–
Cc1ccc(S(=O)(=O)NNC(=S)NC(C)(C)C)cc1,8.91 µM (active),–
O=C(Nc1ccc(Cl)cn1)c1ccc2c(c1)OCCO2,8.91 µM (active),–
CS(=O)(=O)c1ccc2nc(NC(=O)c3ccc(N4CCCC4=O)cc3)sc2c1,inactive,–

SMILES,Potency,"activity change, negative = inhibition"
O=C(CNC(=O)[C@@H]1Cc2ccccc2CN1)NC1CCCCC1,inactive,–
COc1ccccc1C(=O)N(C1=NC(C)CS1)c1ccc(Cl)cc1 (configuration not stated),inactive,–
Cc1cnc(NC(=O)CSc2nnc(C)s2)s1,inactive,–
COc1ccc(-c2nnc3n2CCCCC3)cc1,inactive,–
CCc1cc(=O)oc2c(C)c(OCC(=O)NCCN3CCOCC3)ccc12,inactive,–
O=C(NCCCN1CCOCC1)c1cc(-c2ccc(Cl)cc2)on1,11.2 µM (active),–
CC1C(=O)Nc2ccccc2N1C(=O)c1c(F)cccc1F (configuration not stated),inactive,–
Cc1c(NC(=O)CSc2nnnn2-c2ccc(C(=O)O)cc2)c(=O)n(-c2ccccc2)n1C,inactive,–
CCN(CC)CCn1c(/N=C/c2cc(Br)ccc2O)nc2ccccc21,3.98 µM (active),–
CCOCC(=O)Nc1cc(OC)c(Cl)cc1OC,inactive,–
O=C(CNC(=O)c1ccc(Br)o1)Nc1ccccc1,inactive,–
Cc1nc2ccc(NC(=S)N3CCC(C)CC3)cc2nc1C,inactive,–
Cc1cc(C)c2c(NC(=O)C3CC3)nn(C)c2n1,inactive,–
Cc1cc(NC(=O)Nc2ccc(Cl)cc2)n(-c2ccccc2)n1,inactive,–
Cn1nccc1C(=O)N1CCCC(C(=O)c2ccc(Oc3ccccc3)cc2)C1 (configuration not stated),inactive,–
COc1ccc(-c2csc3ncnc(N4CCN(S(=O)(=O)c5ccccc5C#N)CC4)c23)cc1,inactive,–
CC(C)CC(CCc1ccccc1)OS(N)(=O)=O (configuration not stated),inactive,–
Cc1cccc(N(C)C(=O)c2cc(S(=O)(=O)N3CCCCC3)c[nH]2)c1,inactive,–
CCOC(=O)C1=C(C)c2ccccc2OC1(C)C(=O)OCC (configuration not stated),inactive,–
Cc1ccc(S(=O)(=O)CC(=O)Nc2nnc(C)s2)cc1,inactive,–
COc1cc(NC(=S)NCc2ccc(S(N)(=O)=O)cc2)cc(OC)c1,inactive,–
